# Laboratory results: PubChem BioAssay (EPA / NIEHS)
# Results filed as inconclusive are left out. Activity calls are given as the source filed them. How the source made its calls: active means hit-call score of the fitted dose curve at least 0.9, where 1 is the maximum; inconclusive means response in the unintended direction; inactive means score below 0.9.
# How the values were obtained:
# [1] = biological target: rat Thyrotropin Releasing Hormone Receptor (TRH), Trhr (gene 25570) (UniProt Q01717); assay: NVS_GPCR_rTRH: NovaScreen (NVS) G Protein-Coupled Receptor Assay for rat Thyrotropin Releasing Hormone Receptor (TRH) (AID 2283329);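 further: hit means lower bound tracer signal versus DMSO baseline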
# rat Thyrotropin Releasing Hormone Receptor (TRH), Trhr (gene 25570), sequence (Q01717 whole entry, looked up): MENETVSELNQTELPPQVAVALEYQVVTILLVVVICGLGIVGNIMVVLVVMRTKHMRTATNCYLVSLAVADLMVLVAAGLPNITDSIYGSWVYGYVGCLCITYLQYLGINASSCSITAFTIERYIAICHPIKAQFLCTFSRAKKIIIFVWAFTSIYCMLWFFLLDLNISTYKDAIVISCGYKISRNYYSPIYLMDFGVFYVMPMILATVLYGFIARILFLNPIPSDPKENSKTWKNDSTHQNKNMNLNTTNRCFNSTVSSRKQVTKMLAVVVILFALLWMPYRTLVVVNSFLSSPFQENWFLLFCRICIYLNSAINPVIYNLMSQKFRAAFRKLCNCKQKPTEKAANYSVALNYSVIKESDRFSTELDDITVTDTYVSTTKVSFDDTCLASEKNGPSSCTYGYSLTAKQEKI
# Summary of the method: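 Competitive radioligand binding on rat forebrain membrane preparations, with filtration and scintillation readout after 4 h. Primary testing in duplicate at 25 uM; actives confirmed in concentration-response. DMSO defined baseline.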
# [2] = biological target: human Androgen Receptor (AR), AR (gene 367) (UniProt P10275); assay: NVS_NR_hAR: NovaScreen (NVS) Nuclear Receptor Binding Assay for human Androgen Receptor (AR) (AID 2283332)
# Summary of the method: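 LnCAP cell-free extract; radioligand displacement read by scintillation counting after 20 h. Primary screen single concentration 25 uM in duplicate, actives then run as concentration series; loss-of-signal fitted relative to DMSO baseline.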
# [3] = biological target: rat Peripheral-type Benzodiazepine Receptor (PBR), Tspo (gene 24230) (UniProt P16257); assay: NVS_MP_rPBR: NovaScreen (NVS) Membrane Protein Assay for rat Peripheral-type Benzodiazepine Receptor (PBR) (AID 2283335)
# rat Peripheral-type Benzodiazepine Receptor (PBR), Tspo (gene 24230), sequence (P16257 whole entry, looked up): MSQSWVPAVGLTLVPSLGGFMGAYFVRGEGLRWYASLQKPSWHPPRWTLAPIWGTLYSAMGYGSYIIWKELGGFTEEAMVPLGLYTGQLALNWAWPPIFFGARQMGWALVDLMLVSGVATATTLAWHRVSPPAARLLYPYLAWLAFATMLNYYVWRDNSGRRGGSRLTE
# Summary of the method: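 Radioligand displacement, rat kidney membrane prep, 1 h exposure, filter-based scintillation read; DMSO baseline, loss-of-signal scored. Primary screen at 25 uM in duplicate, actives followed up in concentration series.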
# [4] = biological target: chimpanzee Androgen Receptor (AR), AR (gene 747460) (UniProt O97775); assay: NVS_NR_cAR: NovaScreen (NVS) Nuclear Receptor Binding Assay for chimpanzee Androgen Receptor (AR) (AID 2283346);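 further: radioligand displacement from AR measured by scintillation counting in a cell-free assay; a loss of bound radioligand signal versus DMSO counts as binding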
# chimpanzee Androgen Receptor (AR), AR (gene 747460), sequence (O97775 whole entry, looked up): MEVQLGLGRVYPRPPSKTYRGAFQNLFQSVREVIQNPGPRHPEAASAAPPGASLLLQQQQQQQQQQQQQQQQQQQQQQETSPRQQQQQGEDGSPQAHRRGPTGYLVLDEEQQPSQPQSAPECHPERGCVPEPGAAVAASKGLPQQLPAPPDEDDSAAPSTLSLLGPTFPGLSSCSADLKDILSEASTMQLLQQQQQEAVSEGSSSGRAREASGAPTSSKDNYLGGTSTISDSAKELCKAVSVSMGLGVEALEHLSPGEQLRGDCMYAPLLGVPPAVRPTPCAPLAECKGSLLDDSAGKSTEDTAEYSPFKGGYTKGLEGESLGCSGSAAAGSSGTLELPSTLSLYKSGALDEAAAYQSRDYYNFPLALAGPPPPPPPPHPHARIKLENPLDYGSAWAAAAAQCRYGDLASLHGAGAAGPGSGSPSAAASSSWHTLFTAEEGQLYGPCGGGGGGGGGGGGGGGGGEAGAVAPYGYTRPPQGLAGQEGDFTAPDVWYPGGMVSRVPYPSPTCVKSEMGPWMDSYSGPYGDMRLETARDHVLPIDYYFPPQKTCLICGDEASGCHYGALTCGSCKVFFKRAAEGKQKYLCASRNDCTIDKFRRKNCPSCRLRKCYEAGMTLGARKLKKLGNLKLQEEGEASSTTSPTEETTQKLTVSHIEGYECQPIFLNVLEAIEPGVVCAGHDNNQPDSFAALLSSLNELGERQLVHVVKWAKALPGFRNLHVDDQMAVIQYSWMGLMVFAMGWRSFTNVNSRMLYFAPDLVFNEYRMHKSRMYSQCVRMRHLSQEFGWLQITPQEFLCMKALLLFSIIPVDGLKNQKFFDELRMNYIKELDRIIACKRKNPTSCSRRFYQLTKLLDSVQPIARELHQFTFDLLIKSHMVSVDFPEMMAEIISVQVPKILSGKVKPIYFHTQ
# Summary of the method: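 Radioligand binding to chimpanzee AR expressed in Sf9/Sf21 cells, cell-free, measured 72 h after dosing by lysate-based scintillation counting. Loss of signal vs DMSO; initial duplicate screen at 25 uM, actives retested in concentration series.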
# [5] = biological target: Estrogen receptor (Homo sapiens) (UniProt P03372); assay: NVS_NR_hER: NovaScreen (NVS) Nuclear Receptor Binding Assay for human Estrogen Receptor (ER) (AID 2283348)
# Estrogen receptor (Homo sapiens), sequence (P03372 whole entry, looked up, the tested form may be a part): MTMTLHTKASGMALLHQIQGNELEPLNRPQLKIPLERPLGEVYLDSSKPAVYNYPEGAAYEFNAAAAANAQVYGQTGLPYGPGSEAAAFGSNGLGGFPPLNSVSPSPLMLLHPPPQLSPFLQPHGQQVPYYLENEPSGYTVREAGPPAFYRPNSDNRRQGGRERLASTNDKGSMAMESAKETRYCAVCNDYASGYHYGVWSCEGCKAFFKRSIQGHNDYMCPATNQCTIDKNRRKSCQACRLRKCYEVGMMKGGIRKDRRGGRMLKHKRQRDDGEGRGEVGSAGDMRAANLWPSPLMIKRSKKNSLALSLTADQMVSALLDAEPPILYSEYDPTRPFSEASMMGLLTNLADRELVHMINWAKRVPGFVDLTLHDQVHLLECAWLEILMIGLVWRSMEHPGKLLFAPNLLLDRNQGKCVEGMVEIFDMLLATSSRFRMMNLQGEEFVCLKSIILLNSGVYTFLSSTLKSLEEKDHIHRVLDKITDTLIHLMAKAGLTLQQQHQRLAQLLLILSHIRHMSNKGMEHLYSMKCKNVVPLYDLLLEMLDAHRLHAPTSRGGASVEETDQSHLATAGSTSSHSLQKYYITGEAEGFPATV
# Summary of the method: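 Radioligand competitive displacement binding to estrogen receptor from MCF7 extract, cell-free; 18 h after dosing, scintillation read-out. Primary screen in duplicate at 25 uM; actives followed up in concentration series; loss of signal vs DMSO.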
# [6] = biological target: rat Mineralocorticoid Receptor (MR), Nr3c2 (gene 25672) (UniProt P22199); assay: NVS_NR_rMR: NovaScreen (NVS) Nuclear Receptor Binding Assay for rat Mineralocorticoid Receptor (MR) (AID 2283355)
# Summary of the method: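 Cell-free radioligand binding to mineralocorticoid receptor from adrenalectomized rat brain supernatant, scintillation counting after 24 h. Primary screen in duplicate at 25 uM; actives retested in concentration series. Loss of specific binding versus DMSO.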
# [7] = biological target: Estrogen receptor (Homo sapiens) (UniProt P03372); assay: OT_ER_ERaERa_1440: Odyssey Thera (OT) 24-hour HEK293T Protein-Complementation Assay for Estrogen Receptor-alpha/-alpha Homodimer (AID 2283349);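 further: hits raise fluorescence above DMSO for agonists and antagonists alike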
# Summary of the method: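 HEK293T cells stably expressing the human ER alpha ligand-binding domain (aa 310-547) as a homodimer PCA were dosed for 24 hours. Fluorescence intensity was read by laser scanning cytometry, and gain of signal was fitted relative to DMSO vehicle.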
# [8] = biological target: Estrogen receptor (Homo sapiens) (UniProt P03372); assay: OT_ER_ERaERa_0480: Odyssey Thera (OT) 8-hour HEK293T Protein-Complementation Assay for Estrogen Receptor-alpha/-alpha Homodimer (AID 2283351);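 further: rise in fluorescence from reassembled reporter fragments on ERα LBD homodimer in nucleus or whole cell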
# Summary of the method: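 HEK293T cells stably expressing the human ERα ligand-binding domain (aa 310-547) as a homodimer PCA were dosed with compound for 8 h. Gain of fluorescence intensity versus DMSO vehicle was read by laser scanning cytometry.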
# [9] = biological target: Estrogen receptor (Homo sapiens) + Estrogen receptor beta (Homo sapiens) (UniProt P03372+Q92731); assay: OT_ER_ERaERb_0480: Odyssey Thera (OT) 8-hour HEK293T Protein-Complementation Assay for Estrogen Receptor-alpha/-beta Heterodimer (AID 2283352)
# Estrogen receptor (Homo sapiens) + Estrogen receptor beta (Homo sapiens), sequence (P03372 whole entry, looked up): as the sequence (P03372 whole entry, looked up, the tested form may be a part) above
# Estrogen receptor (Homo sapiens) + Estrogen receptor beta (Homo sapiens), sequence (Q92731 whole entry, looked up): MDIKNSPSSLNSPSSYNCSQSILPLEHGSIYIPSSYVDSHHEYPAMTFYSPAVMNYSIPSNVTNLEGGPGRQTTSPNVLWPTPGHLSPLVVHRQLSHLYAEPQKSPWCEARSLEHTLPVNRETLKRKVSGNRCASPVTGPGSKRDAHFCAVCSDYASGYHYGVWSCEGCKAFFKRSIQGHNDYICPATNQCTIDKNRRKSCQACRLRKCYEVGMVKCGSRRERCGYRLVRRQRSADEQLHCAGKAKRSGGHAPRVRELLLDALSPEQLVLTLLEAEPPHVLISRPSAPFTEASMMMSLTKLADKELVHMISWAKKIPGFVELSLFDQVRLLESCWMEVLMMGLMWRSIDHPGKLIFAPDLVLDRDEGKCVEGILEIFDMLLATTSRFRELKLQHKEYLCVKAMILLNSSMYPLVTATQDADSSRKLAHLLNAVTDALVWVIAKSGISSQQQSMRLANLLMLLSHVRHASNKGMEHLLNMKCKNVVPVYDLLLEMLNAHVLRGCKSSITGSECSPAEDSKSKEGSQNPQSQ
# Summary of the method: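 Compound added to HEK293T cells carrying split-reporter-tagged ER-alpha and ER-beta LBDs, incubated 8 hours, then imaged by laser scanning cytometer. Signal rise in nucleus, or nucleus and cytoplasm, over vehicle was fitted in the positive direction.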
# [10] = biological target: Androgen Receptor/SRC-1 Co-activator, AR (gene 367) (UniProt P10275); assay: OT_AR_ARSRC1_0960: Odyssey Thera (OT) 16-hour HEK293T Protein-Complementation Assay for Androgen Receptor/SRC-1 Co-activator (AID 2283353);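 further: actives raise the signal above DMSO so potency reflects increased AR and SRC-1 complex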
# Androgen Receptor/SRC-1 Co-activator, AR (gene 367), sequence (P10275 whole entry, looked up, the tested form may be a part): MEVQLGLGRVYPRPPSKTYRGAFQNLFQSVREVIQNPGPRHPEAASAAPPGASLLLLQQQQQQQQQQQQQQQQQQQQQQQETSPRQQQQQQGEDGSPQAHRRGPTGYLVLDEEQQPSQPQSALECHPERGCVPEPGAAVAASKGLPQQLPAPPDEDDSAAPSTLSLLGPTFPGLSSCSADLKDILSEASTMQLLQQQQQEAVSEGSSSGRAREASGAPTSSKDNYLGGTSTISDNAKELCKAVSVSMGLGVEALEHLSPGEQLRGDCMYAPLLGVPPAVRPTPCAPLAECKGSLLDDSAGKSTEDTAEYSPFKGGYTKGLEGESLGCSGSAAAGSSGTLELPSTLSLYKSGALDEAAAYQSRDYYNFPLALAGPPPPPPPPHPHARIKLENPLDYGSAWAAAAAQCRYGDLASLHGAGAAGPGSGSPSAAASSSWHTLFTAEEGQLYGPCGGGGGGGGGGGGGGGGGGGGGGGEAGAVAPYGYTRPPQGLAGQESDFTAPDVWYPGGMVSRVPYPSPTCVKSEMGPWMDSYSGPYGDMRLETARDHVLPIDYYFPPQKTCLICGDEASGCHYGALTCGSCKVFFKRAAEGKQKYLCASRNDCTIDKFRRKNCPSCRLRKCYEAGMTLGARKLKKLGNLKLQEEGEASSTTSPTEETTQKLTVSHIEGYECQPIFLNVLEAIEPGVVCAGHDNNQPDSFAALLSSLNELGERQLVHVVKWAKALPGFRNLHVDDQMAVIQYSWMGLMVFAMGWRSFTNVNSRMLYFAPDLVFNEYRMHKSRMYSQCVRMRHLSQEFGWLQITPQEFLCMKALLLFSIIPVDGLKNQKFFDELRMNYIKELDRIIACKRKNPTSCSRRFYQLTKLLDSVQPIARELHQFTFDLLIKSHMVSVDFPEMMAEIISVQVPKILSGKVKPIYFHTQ
# Summary of the method: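 HEK293T cells stably expressing AR and SRC-1 fused to split Venus YFP fragments via (Gly4Ser)2 linkers were dosed for 16 h. Nuclear/cytoplasmic fluorescence ratio at 488 nm, ≥400 cells per image, fitted for gain of signal versus DMSO.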
# [11] = biological target: Androgen Receptor/SRC-1 Co-activator, AR (gene 367) (UniProt P10275); assay: OT_AR_ARSRC1_0480: Odyssey Thera (OT) 8-hour HEK293T Protein-Complementation Assay for Androgen Receptor/SRC-1 Co-activator (AID 2283354);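 further: hits raise the complementation signal above DMSO so AC50 marks enhancers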
# Summary of the method: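 HEK293T cells stably expressing AR and SRC-1 fused to Venus YFP fragments, imaged 8 h after dosing. Complementation fluorescence scored as nuclear/cytoplasmic ratio at 488 nm in at least 400 cells per image; gain fitted versus DMSO.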
# [12] = biological target: Estrogen receptor beta (Homo sapiens) (UniProt Q92731); assay: OT_ER_ERbERb_0480: Odyssey Thera (OT) 8-hour HEK293T Protein-Complementation Assay for Estrogen Receptor-beta/-beta Homodimer (AID 2283357);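 further: active means signal gain over DMSO baseline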
# Estrogen receptor beta (Homo sapiens), sequence (Q92731 whole entry, looked up, the tested form may be a part): as the sequence (Q92731 whole entry, looked up) above
# Summary of the method: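 Fluorescence intensity, nuclear for agonists and nuclear plus cytoplasmic for antagonists, was quantified by laser scanning cytometry versus vehicle after 8 h treatment. The cells were HEK293T stably carrying ER beta LBD fragment-complementation partners.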
# [13] = biological target: human Peripheral-type Benzodiazepine Receptor (PBR), TSPO (gene 706) (UniProt P30536); assay: NVS_MP_hPBR: NovaScreen (NVS) Membrane Protein Assay for human Peripheral-type Benzodiazepine Receptor (PBR) (AID 2283331);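 further: hits reduce radioligand binding relative to DMSO baseline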
# human Peripheral-type Benzodiazepine Receptor (PBR), TSPO (gene 706), sequence (P30536 whole entry, looked up): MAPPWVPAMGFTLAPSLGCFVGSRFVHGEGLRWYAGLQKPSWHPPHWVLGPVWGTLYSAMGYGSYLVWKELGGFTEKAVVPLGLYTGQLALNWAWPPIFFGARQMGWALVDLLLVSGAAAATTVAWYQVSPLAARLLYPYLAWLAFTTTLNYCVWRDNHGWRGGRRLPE
# Summary of the method: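 Radioligand displacement on human colonic cell membranes, 1 h incubation; bound radioactivity by filtration and scintillation counting. Primary screen in duplicate at 25 uM single concentration, actives followed up in concentration series; loss of binding versus DMSO.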
# [14] = biological target: human Constitutive Androstane Receptor (CAR), NR1I3 (gene 9970) (UniProt Q14994); assay: NVS_NR_hCAR_Agonist: NovaScreen (NVS) Nuclear Receptor Binding Assay for human Constitutive Androstane Receptor Agonism (CAR) (AID 2283328)
# Summary of the method: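 Cell-free TR-FRET binding readout with extracted human CAR protein, read 1 h after dosing. Gain of signal fitted against DMSO baseline. Single-concentration duplicates at 25 uM, then concentration-response up to 50 uM for actives.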
# [15] = NVS_IC_rCaBTZCHL: NovaScreen (NVS) Ion Channel Assay for Calcium Channel, Type L, Benzothiazepine Site (CaBTZCHL) (AID 2283337)
# Summary of the method: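 Radioligand binding to the benzothiazepine site of L-type Ca channels in rat cortical membranes (cell-free), 1.5 h after dosing; filter-based scintillation counting. Loss of signal relative to DMSO baseline; primary single-concentration screen at 25 uM, actives then run in concentration series.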
# [16] = biological target: bovine Estrogen Receptor (ER), ESR1 (gene 407238) (UniProt P49884); assay: NVS_NR_bER: NovaScreen (NVS) Nuclear Receptor Binding Assay for bovine Estrogen Receptor (ER) (AID 2283345);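 further: actives lower the bound radioligand count which means they displace the ER ligand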
# Summary of the method: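 Displacement of a radioligand from estrogen receptor in bovine uterine membrane preparations; scintillation signal taken at 18 hours, DMSO as baseline. Single-concentration duplicates (25 uM) preceded concentration-response follow-up of actives.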
smiles,measurement,setting,value
O=c1[nH]c(=O)n(Cl)c(=O)n1Cl,outcome,[1],inactive
Cc1cc(C(C)(C)c2ccc(O)c(C)c2)ccc1O,AC50,[2],2930 nM (active)
same,outcome,[3],inactive
same,outcome,[4],inactive
same,outcome,[5],inactive
same,outcome,[6],inactive
N#CCC#N,outcome,[1],inactive
same,outcome,[7],inactive
same,outcome,[8],inactive
same,outcome,[9],inactive
same,outcome,[10],inactive
same,outcome,[11],inactive
same,outcome,[12],inactive
CCOC(=O)C(SP(=S)(OC)OC)c1ccccc1 (centres undefined),AC50,[13],13400 nM (active)
same,AC50,[3],7410 nM (active)
N#CCCC(Br)(C#N)CBr (centres undefined),outcome,[1],inactive
same,outcome,[9],inactive
CCOP(=S)(OCC)O/N=C(\C#N)c1ccccc1,outcome,[13],inactive
same,AC50,[3],16200 nM (active)
same,AC50,[12],26900 nM (active)
O=C(N[C@H]1CN2CCC1CC2)c1ccc2c(c1)OCCO2,outcome,[14],inactive
same,outcome,[10],inactive
same,outcome,[11],inactive
same,outcome,[12],inactive
COc1ccccc1N,outcome,[1],inactive
Cc1ccccc1OP(=O)(Oc1ccccc1)Oc1ccccc1,AC50,[13],1280 nM (active)
same,AC50,[3],284 nM (active)
Cc1cccc(OP(=O)(Oc2cccc(C)c2)Oc2cccc(C)c2)c1,AC50,[13],1790 nM (active)
same,AC50,[3],1260 nM (active)
Cc1ccc(OP(=O)(Oc2ccc(C)cc2C)Oc2ccc(C)cc2C)c(C)c1,AC50,[13],422 nM (active)
same,AC50,[3],1060 nM (active)
Cc1ccc2nc3sc(=O)sc3nc2c1,AC50,[4],363 nM (active)
Oc1cc(Cl)c(Cl)cc1Cl,outcome,[4],inactive
same,AC50,[12],43800 nM (active)
O=S(=O)(C(Cl)(Cl)Cl)C(Cl)(Cl)Cl,outcome,[15],inactive
N#CS,outcome,[4],inactive
OC(Cc1ccccc1Cl)(Cn1cncn1)C1(Cl)CC1 (centres undefined),outcome,[4],inactive
CC(C)=CC1C(C(=O)OCc2cccc(Oc3ccccc3)c2)C1(C)C (centres undefined),outcome,[4],inactive
same,outcome,[7],inactive
same,outcome,[8],inactive
same,outcome,[9],inactive
same,outcome,[12],inactive
OC(Cc1ccccc1Cl)(Cn1[nH]cnc1=S)C1(Cl)CC1 (centres undefined),outcome,[2],inactive
same,outcome,[4],inactive
C=CC(=O)[O][Sn]([CH2]CCC)([CH2]CCC)[CH2]CCC,outcome,[16],inactive
same,outcome,[5],inactive
Brc1ccc(Br)cc1,outcome,[15],inactive
CC(C)[C@@H](Nc1ccc(C(F)(F)F)cc1Cl)C(=O)OC(C#N)c1cccc(Oc2ccccc2)c1 (some centres undefined),outcome,[16],inactive
same,outcome,[5],inactive
